Most compounds without a hit are left out; they make up all but 6.6% or so of the library.
CSC inhib = blocks cancer stem cells. cancer stem cell-like cells viability, luminescence. inhibition, % at 7.5 µM. hit rate 1.1% among 300,000; in the data active = inhibition above about 75%; tested in HMLE shEcad cells
NR3A LBD binder = modulates the human NR3A ligand-binding domain. NR3A LBD differential scanning fluorimetry, Tm shift; 0% = protein alone, 100% = glycine-bound protein. AID 1259313. Tm shift relative to glycine control, % at 25 µM. hit rate 2.5% among 340,000;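 active = melting temperature shift of at least 10% of the positive control shift, at one fixed dose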
MPTP inh = permeability transition pore inhibition; AID 602449; inhibition, % at 10 µM; hit rate 1.4% among 360,000; isolated mouse mitochondria, Ca2+ swelling absorbance, 30 min;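 active = inhibition of 50% or more, scaled per plate between neutral and stimulator controls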;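 also: 0% = DMSO wells given calcium and 100% = 1 mM EGTA wells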
Gli-Sufu antag = antagonists of Gli-Sufu signaling | hit rate 0.74% among 340,000 | inhibition, % at 5 µM | Sufu-KO-LIGHT fibroblasts, Gli luciferase reporter luminescence;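 active = inhibition above about 55%, limit read from the data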;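 also: 0% = DMSO-treated cells and 100% = wells with medium but no cells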
Beta apoptosis = blocks beta cell apoptosis; INS-1E cytokine-induced death, ATP luminescence, 48 h; percent of positive-control rescue, neutral wells zero; protection from apoptosis, % (concentration not given with the values); hit rate 0.8% among 300,000; AID 435005;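 active = Every replicate reaches about 75%, or at least half do and their mean reaches it too, limit read from the data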;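 also: 0% = cytokine-treated negative control wells and 100% = positive control rescue; higher means more ATP so stronger rescue from cytokine killing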
Mdm2 MdmX PPI = disrupts the human Mdm2-MdmX interaction | hit rate 3% among 330,000 | inhibition, % at 8 µM | SaOS-2 split-luciferase Mdm2/MdmX complementation, luminescence | O15151+Q00987;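 active = inhibition of at least 50% at 8 µM in the primary screen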
MPTP counter = membrane potential counter-screen of mitochondrial pore inhibitors. shares compounds with MPTP inh. isolated mitochondria, Rhodamine 123 fluorescence. inhibition, % at 10 µM. hit rate 78% among 5,000. AID 624504; in the data active = inhibition above about 22%;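 also: 0% = DMSO vehicle and 100% = positive control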
MPTP abs DR = MPTP inhibition, dose response swelling confirmation; IC50, µM; isolated mitochondria swelling, absorbance; shares compounds with MPTP inh; hit rate 58% among 780; in the data active = IC50 below about 20 µM
MPTP counter DR = active in counter-screen for permeability transition pore inhibitors; AID 651564; shares compounds with MPTP inh; isolated mitochondria counterscreen, fluorescence read-out; hit rate 49% among 780; IC50, µM; in the data active = IC50 below about 80 µM
Starred values were filed as active, the others as inactive; i = inactive; x = not tested or not shown.

SMILES | CSC inhib | NR3A LBD binder | MPTP inh | Gli-Sufu antag | Beta apoptosis | Mdm2 MdmX PPI | MPTP counter | others
S=C(NCc1cccc(Cl)c1)NC1CCCCC1 | 11 | -5 | 77* | 6 | 1 | 19 | 67*
S=C(Nc1ccc(Cl)cc1Cl)NC1CCCCC1 | 3 | -4 | 86* | 5 | x | -85 | 109*
FC(F)(F)c1cccc(N2CCN(C(=S)NC3CCCCC3)CC2)c1 | 23 | -1 | 81* | 22 | 16 | 16 | 72*
CC(Nc1ncnc2sccc12)c1ccccc1 (stereo not drawn) | 10 | 0 | 84* | 71* | x | 26 | 80*
COc1ccc(OC)c(NC(=O)c2ccc(Cl)cc2)c1 | -6 | 2 | -1 | 0 | -4 | 27 | x
c1ccc(Sc2cccc3ccccc23)c(CNC2=NCCN2)c1 | 6 | -3 | 101* | 48 | 13 | 28 | 29*
N#CC(=C1C=C(Br)C(=NO)C=C1Cl)c1cccc2ccccc12 | x | x | 76* | x | x | x | 57*
S=C(NCc1ccccc1)Nc1ccc(Oc2ccccc2)cc1 | 27 | 12* | 86* | -4 | 2 | 29 | 87*
Cc1cc(NC(=O)CSc2nc(N)c(NC(=O)c3ccc(F)c(F)c3)c(=O)[nH]2)no1 | -9 | 2 | 0 | -6 | -3 | 22 | x
COc1cccc(/C=C/C(=O)N2CCN(S(=O)(=O)c3ccccc3)CC2)c1 | x | x | 0 | x | x | x | x
NC(=O)CC(NC(=O)c1ccc(Br)cc1)c1ccc(N2CCC(Cc3ccccc3)CC2)c([N+](=O)[O-])c1 (stereo not drawn) | -4 | -2 | 0 | 50 | -66 | -10 | x
C=C(C)C(=O)N1CC2(CC(c3cccc(NC(=O)/C(C)=C\C)c3)=NO2)C[C@H]1C(N)=O (stereo partly drawn) | -11 | 6 | 0 | -6 | -1 | 8 | x
O=C(NCC(c1cccs1)N1CCOCC1)c1cn(-c2ccccc2)nc1-c1ccccc1 (stereo not drawn) | x | -1 | 0 | 11 | 7 | 29 | x
COC(=O)c1c(C)oc2ccc(NS(=O)(=O)c3cccs3)cc12 | 8 | -3 | 92* | 11 | 14 | -4 | 57*
O=C(NNC(=S)Nc1cccc(C(F)(F)F)c1)c1cccc(Cl)c1 | 1 | 25* | 94* | 1 | 16 | 39 | 86*
COc1ccc(NC(=O)c2cc(C)nc3ccccc23)cc1S(=O)(=O)N1CCOCC1 | -6 | -2 | 2 | 8 | 1 | 4 | x
Cc1cc(NC(=O)Cn2cnc3c(nnn3-c3cccc(F)c3)c2=O)no1 | -2 | 0 | 0 | 13 | -7 | -13 | x
COc1cccc(C(C)NC(=O)Nc2cccc(C(F)(F)F)c2)c1 (stereo not drawn) | 7 | 0 | 96* | -14 | -1 | 14 | 102*
COc1ccc(CCNC(=O)Nc2cccc([N+](=O)[O-])c2)cc1 | 13 | 6 | 85* | -3 | 1 | 8 | 83*
O=[N+]([O-])c1ccc(O)c(C2=NNC(c3ccccc3F)C2)c1 (stereo not drawn) | 37 | 7 | 89* | -85 | 27 | 8 | 85*
CCc1ccc(/C=N/Nc2ncnc3nc[nH]c23)cc1 | 8 | -3 | 0 | -65 | -3 | -79 | x
O=C(NCC1CCCO1)Nc1cc(Cl)cc(Cl)c1 (stereo not drawn) | -11 | 0 | 82* | -14 | -1 | 4 | 88*
CCN1CCN(C(=O)CN(CC)S(=O)(=O)c2ccc(F)cc2)CC1 | 3 | 0 | 1 | -12 | -5 | 21 | x
CCCCNC(=S)N/N=C/c1ccccc1F | 5 | 4 | 0 | -42 | -2 | -5 | x
O=C(c1cnn2c1NC(c1ccc(Br)cc1)CC2C(F)(F)F)N1CCN(C23CC4CC(CC(C4)C2)C3)CC1 (stereo not drawn) | 22 | -4 | 1 | -2 | 0 | 0 | x
SMILES | CSC inhib | NR3A LBD binder | MPTP inh | Gli-Sufu antag | Beta apoptosis | Mdm2 MdmX PPI | MPTP counter | others
NS(=O)(=O)c1ccc(NC(=S)Nc2ccc(F)c(F)c2)cc1 | 0 | -1 | 67* | -4 | -6 | 35 | 68*
COc1cc(NC(=O)c2cc(C(C)C)on2)c(OC)cc1Cl | -12 | 2 | -1 | 8 | 8 | -10 | x
Cc1ccc(NC(=O)COc2ccc(C(=O)c3ccccc3)cc2)c(O)c1 | 2 | -3 | 82* | -31 | -14 | 28 | 97*
CN1CCCC1CCNC1C2CC3CC(C2)CC1C3 (stereo not drawn) | 9 | 0 | 0 | 3 | 1 | 15 | x
O=C(Nc1ccc(Cl)cc1)Nc1nc(-c2ccccc2O)cs1 | 28 | 26* | 99* | -4 | 109* | 27 | 67*
O=C1CCN(CC2CCCCC2)C=C1C(=O)c1ccccc1 | x | -1 | 4 | -2 | x | x | x
COc1ccc(NC(=O)C2Cc3c(-c4ccc(Cl)cc4)ccnc3O2)cc1OC (stereo not drawn) | x | x | 70* | x | x | x | 80*
COc1cccc(CNCCO)c1OCc1ccc(Cl)cc1 | x | -1 | 0 | 6 | 0 | 33 | x
COc1ccc(Cl)cc1NC(=O)CCNC(=O)Cn1ccc2ccccc2c1=O | -6 | 0 | -1 | -20 | -8 | -16 | x
CC(=NNC(=O)c1cccc(S(=O)(=O)N2CCOCC2)c1)c1ccc(Cl)cc1 | -14 | 2 | 1 | 4 | 0 | -2 | x
CC(C(=O)Nc1ccccc1)c1ccc(-c2ccccc2)c(F)c1 (stereo not drawn) | -2 | 2 | 86* | -109 | 11 | 36 | 122*
CC1=CNC(=O)CC(C)(C)C1 | x | x | 1 | x | x | x | x
CC(C)CC(NC(=O)C1CCC(=O)N1C(=O)OCc1ccccc1)C(=O)NC(Cc1ccccc1)C(N)=O (stereo not drawn) | -10 | 0 | 0 | -27 | 5 | -27 | x
CCOC(=O)Cc1csc(NC(=O)Nc2cccc(Cl)c2)n1 | 1 | -3 | 73* | -13 | -2 | 7 | 86*
COc1ccc(/C=N/NC(=O)c2cc(Br)ccc2O)cc1Cn1cc(Cl)cn1 | -7 | 21* | 68* | -1 | -2 | 8 | 53*
COc1cc(C)nc(NCc2ccccc2)n1 | -7 | -1 | 2 | -5 | -5 | -8 | x
NC(c1csc(NC(=O)Nc2ccc(OC(F)(F)F)cc2)n1)C1CCCCC1 (stereo not drawn) | x | x | 62* | x | x | x | 88*
N#Cc1c(NC(=S)NC(=O)c2ccccc2)sc2c1CCC2 | 5 | 11* | 58* | -25 | 0 | -11 | 37*
COc1cccc(NC(=O)CN(C)C(=O)CC2CCCC2)c1 | x | -1 | -1 | -4 | x | x | x
CCCNC(=S)N1CCN(c2nc(-c3ccc(C)cc3)cs2)CC1 | 2 | 12* | 99* | 0 | -4 | 6 | 81*
